# Source: PubChem BioAssay (Tox21)
# Records with an inconclusive call do not appear. Where a call stands in place of a potency, no number is given. Some compounds were tested as several samples or in several runs, with calls that do not always agree. Active and inactive are the calls of the source. Calls follow the shape of the full dose curve.
# Experiment: qHTS assay to identify small molecule agonists of H2AX - cell viability counter screen (AID 1224847); also: nearly all actives have a fitted effect of over 30% in size
# Conditions: CHO-K1 viability, CellTiter-Glo luminescence, 3 h; series mostly up to 154 µM
# Excerpt: National Center for Advancing Translational Sciences [NCATS]
# NIH Chemical Genomics Center [NCGC]
# U.S. Environmental Protection Agency [EPA]
# National Institutes of Environmental Health Sciences [NIEHS]
# National Toxicology Program [NTP]
# U.S. Food and Drug Administration [FDA]
# HTRF phospho-H2AX (Ser139) assay (Cisbio Bioassays, US) enables the quantitative detection of the histone variant H2AX when phosphorylated on serine 139. When double-stranded DNA breaks, either by ionizing radiation or endogenous physiological processes, H2AX becomes phosphorylated at Ser139. This phospho-Ser139 serves as a sensitive biomarker for the detection of such breaks, localizing the site of DNA repair. So, HTRF phospho-H2AX Ser139 is a pertinent assay to study genome stability, the cell cycle, DNA repair, and it serves as a biomarker for cancer, and to understand aging. Wild type CHO-K1 cells were used to identify the inducers of Phospho-H2AX Ser 139 from the Tox21 compound collections. Also cytotoxicity of the Tox21 10K compound library against the CHO-K1 cell line was tested by measuring the cell viability using CellTiter-Glo assay (Promega, Madison, WI).
# Tox21 Assay Protocol Summary:
# The CHO-K1 cells suspended in culture medium containing 10% FBS were dispensed at 1000 cells/ 3 ul/well in 1536-well white wall/solid bottom plates (Greiner Bio-One North America, NC) using a Multidrop Combi (Thermo Fisher Scientific Inc., Waltham, MA). After the assay plates were incubated at 37C overnight, 23 nl of compounds at 15 concentrations (from 5-48 columns) or positive control (from 1 to 4 columns) were transferred to the assay plates using a Pintool station (Wako, San Diego, CA) into each well resulting in a final DMSO concentration of 0.76%. After 3hr incubation at 37C, 3 uL/well CellTiter-Glo luminescent cell viability reagent (Promega Corporation, Madison, WI) was added using a Flying Reagent Dispenser (FRD) (Aurora Discovery, CA). After incubation at room temperature for 30 min, the luminescence intensity was read using a ViewLux plate reader (PerkinElmer, Waltham, MA).
# Potency is read from the fitted curve at half-maximal effect.
row,SMILES,Potency
1,Nc1nc(N)c2nc(-c3ccccc3)c(N)nc2n1,inactive
2,O=Cc1ccc(CO)o1,inactive
3,O=[N+]([O-])c1cc(C(F)(F)F)ccc1Cl,inactive
4,COc1ccccc1[N+](=O)[O-],inactive
5,CCN(CC)CCNC(=O)c1ccc(N)cc1,inactive
6,CCCCC(=O)O,inactive
7,NC1CCCCC1N (stereo not given),inactive
8,CC(O)CNCC(C)O (stereo not given),inactive
9,CC(=O)c1nccs1,inactive
10,Cc1ccccc1C=O,inactive
11,C=C(C)CC(C)(C)C,inactive
12,C[n+]1ccn(CCO)c1,inactive
13,CC(C)(CO)CO,inactive
14,CCOC(=O)c1ccc(O)cc1,inactive
15,CC/C=C(\C(=O)N[C@@H]1C(=O)N2C(C(=O)OCOC(=O)C(C)(C)C)=C(COC(N)=O)CS[C@H]12)c1csc(N)n1,inactive
16,OC1CCCCC1,inactive
17,CCCCCCCCC(=O)O,inactive
18,CC(C)=CCC/C(C)=C/C=O,inactive
19,CC/C(C)=N/O,inactive
20,Cc1nnc(NS(=O)(=O)c2ccc(N)cc2)s1,inactive

row,SMILES,Potency
1,O=C1C(N(CO)C(=O)NCO)N(CO)C(=O)N1CO (stereo not given),inactive
2,O=C(c1ccccc1)c1ccc(O)c(O)c1O,inactive
3,O=C(O)Cc1c[nH]c2ccccc12,inactive
4,CCOC(=O)CC(=O)OCC,inactive
5,O=[N+]([O-])c1ccccc1C(F)(F)F,inactive
6,CC(=O)OC/C=C(\C)CCC=C(C)C,inactive
7,CN=C(NC#N)NCCSCc1nc[nH]c1C,inactive
8,C[Si](C)(C)N[Si](C)(C)C,inactive
9,c1cnc2c(c1)ccc1cccnc12,80.8 µM (active) and inactive
10,CS(=O)(=O)c1ccc(Cl)cc1,inactive
11,CC[N+](CC)(CC(=O)Nc1c(C)cccc1C)Cc1ccccc1,inactive
12,Clc1cccc(Cl)c1NC1=NCCN1,inactive
13,Nc1cccc(N)n1,inactive
14,Cc1ccc(C)c(S(=O)(=O)O)c1,inactive
15,CCCCCCCCCCCCCC(=O)O,inactive
16,CN1Cc2c(N)cccc2C(c2ccccc2)C1 (stereo not given),inactive
17,Cc1cc(C)cc(O)c1,inactive
18,COC(=O)/C=C\C(=O)OC,inactive
19,CCCCCC(C)=O,inactive
20,OCC(O)CS (stereo not given),inactive
